High-throughput results deposited in PubChem BioAssay by several laboratories.
Most compounds without a hit are left out; they make up all but 2.2% or so of the library.
PfM18AAP inh: PfM18AAP enzyme inhibition; recombinant PfM18AAP, H-Glu-NHMec fluorogenic cleavage; inhibition, % at 7.35 µM; 1.2% of 290,000 active; AID 1822;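 active = inhibition above the campaign mean inhibition over all tested compounds plus 3 SD, cut at about 28% in these data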
PLC-gamma1 inh: inhibitors of human phospholipase C gamma1; inhibition, % at 12.2 µM; purified PLC-gamma1, fluorogenic substrate, fluorescence; 0.84% of 370,000 active
Rce1 inh: inhibitors of yeast Ras-converting enzyme. 0.27% of 290,000 active. calls only. Q03530. yeast membranes, quenched prenylated peptide cleavage fluorescence;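 active = fall in fluorescence gain of 50% or more versus controls, with final raw signal at or below 3038400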
Target sequence (Q03530 whole entry, looked up): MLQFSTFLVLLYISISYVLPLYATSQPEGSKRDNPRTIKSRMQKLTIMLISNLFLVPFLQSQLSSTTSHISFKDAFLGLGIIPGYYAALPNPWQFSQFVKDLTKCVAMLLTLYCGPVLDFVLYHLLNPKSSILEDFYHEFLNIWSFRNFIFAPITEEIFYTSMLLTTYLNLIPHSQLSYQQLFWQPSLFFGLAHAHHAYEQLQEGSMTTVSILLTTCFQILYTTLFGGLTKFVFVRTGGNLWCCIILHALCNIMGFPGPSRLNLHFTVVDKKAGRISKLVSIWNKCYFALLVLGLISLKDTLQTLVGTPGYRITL
PLCb3 inh: PLC-beta3 (human) inhibition, primary screen | Q01970 | Purified PLC-beta3, fluorogenic substrate, fluorescence | inhibition, % at 12.2 µM | 0.18% of 370,000 active; in the data active = inhibition above about 11%
NPR1 activator: GC-A (human) enzyme activation; HEK293 GC-A cells, cGMP TR-FRET, EC30 ANP; 0% at EC30 ANP, 100% saturating ANP; activation, % at 10 µM; 0.14% of 370,000 active; P16066; in the data active = activation above about 40%
GC-B act: GC-B (human) receptor activation; activation, % at 10 µM; P20594; 0.11% of 370,000 active; HEK293-GC-B cells, CNP EC30, cGMP TR-FRET; 0% at EC30 CNP, 100% saturating CNP;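 active = activation at 10 µM reaching about 35% in either raw or pattern-adjusted values, limit read from the data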
PLCg1 ctr: PLC-gamma1 inhibition, counter-screen for PLC-beta3 hits. shares compounds with PLC-gamma1 inh. inhibition, % at 12.3 µM. purified PLC-gamma1, fluorogenic substrate, fluorescence. 3.1% of 3,300 active
PLCbeta3 conf: confirmation of human PLC-beta3 inhibitors; shares compounds with PLC-gamma1 inh; purified PLC-beta3, fluorogenic substrate fluorescence; inhibition, % at 12.3 µM; 1% of 3,300 active; in the data active = inhibition above about 11%
Of the large screens only hits and unclear results are named; the others gave an inactive call (follow-up assays come after a bar, where shown). Cut-off read from the data, not from the text of the source, unless noted: active = inhibition above about 9.5%; inactive = the rest.

CCCNC(=O)c1cccc(Cn2nc(C)c(Br)c2C)c1	PLC-gamma1 inh 12.2 | PLCg1 ctr inactive | PLCbeta3 conf inactive
CCc1ccc(C(=O)NNC(=O)c2ccc(OCC(=O)N3CCOCC3)c(OC)c2)cc1	PLC-gamma1 inh 13.1 (no result: PfM18AAP inh, Rce1 inh) | PLCg1 ctr inactive | PLCbeta3 conf inactive
O=C(Nc1ccc(N2C(=O)CC3(CCCCC3)C2=O)c(Cl)c1)c1ccccn1	none (no result: PfM18AAP inh, Rce1 inh)
CC(NCc1cccc(OCc2ccccc2)c1)C(O)c1ccccc1 (stereo not drawn)	none
COC1=C[C@H](C(=O)NC2CCN(Cc3ccccc3)CC2)C(C)C(c2ccccc2)CC1=O (stereo partly drawn)	none (no result: PfM18AAP inh, Rce1 inh)
Cc1sc(NC(=O)C2CCCCC2C(=O)O)c(C(N)=O)c1-c1ccccc1 (stereo not drawn)	none
CCS(=O)(=O)c1nc(S(=O)(=O)c2ccc(C)cc2)c(NCCCN2CCCC2=O)s1	none
CCOC(=O)c1c(C)c(C(=O)Nc2ccc(F)cc2)c(C)n1C	PLC-gamma1 inh 13 | PLCg1 ctr inactive | PLCbeta3 conf inactive
Cc1ccc(/C=C2\SC(=S)N(C3CCS(=O)(=O)C3)C2=O)o1 (stereo not drawn)	none
O=C(Cc1cccs1)NCc1ccccc1Br	PLC-gamma1 inh 11.5 | PLCg1 ctr inactive | PLCbeta3 conf inactive
Cc1ccc(C2CCC3(CCC(=O)N3CCOC(=O)Nc3cccc(C#N)c3)CC2)cc1 (stereo not drawn)	none (no result: PfM18AAP inh, Rce1 inh)
O=C(COC(=O)C1=COCCO1)Nc1ccccc1Oc1ccccc1	PLCb3 inh 10.8 | PLCg1 ctr inactive | PLCbeta3 conf inactive
Nc1ncnc2c1cnn2-c1ccccc1	none
O=C(CS(=O)c1cccc(C(F)(F)F)c1)Nc1ccc(Cl)cc1Cl (stereo not drawn)	PLC-gamma1 inh 16.6 | PLCg1 ctr 13.3 | PLCbeta3 conf inactive
O=C(N[C@@H](Cc1ccccc1)C(=O)NC1CC1)c1ccc(Cl)cc1	PLC-gamma1 inh 10 | PLCg1 ctr inactive | PLCbeta3 conf inactive
COC(=O)[C@H](C(C)C)N1Cc2nnn(Cc3ccc(C)cc3)c2-c2cc(F)ccc2S1(=O)=O	none (no result: PfM18AAP inh, Rce1 inh)
CCCNC(=O)C(Cc1cccc(Cl)c1)NC(=O)c1ccccc1 (stereo not drawn)	PLCb3 inh 14 (no result: PfM18AAP inh, Rce1 inh) | PLCg1 ctr inactive | PLCbeta3 conf inactive
Cc1sc(NC(=O)/C=C/C(=O)O)c(C(N)=O)c1-c1ccc(C(C)(C)C)cc1	none
O=C(NCCc1c[nH]c2ccccc12)OCc1cn(Cc2cc(F)cc(F)c2)nn1	none (no result: PfM18AAP inh, Rce1 inh)
CCOC(=O)[C@@]12CCCC3=C1N(CCC3)C(=O)[C@H]2CC(=O)N1CCN(C(=O)C2CC2)CC1	none (no result: PfM18AAP inh, Rce1 inh)
COC(=O)[C@]12C[C@H](CC(=O)NCCc3ccccc3OC)C(=O)N(CCc3ccc(OC)c(OC)c3)C1=C[C@H](C(C)(C)C)O[C@@H]2C	none (no result: PfM18AAP inh, Rce1 inh)
COc1cc(C(=O)NC2CCCCN(C(C)C)C2=O)cc(OC)c1OC (stereo not drawn)	none (no result: PfM18AAP inh, Rce1 inh)
Cc1cc(C(=O)NNC(=S)NCC(C)C)cs1	PLCb3 inh 13 | PLCg1 ctr inactive | PLCbeta3 conf 14
COc1ccccc1NC(=O)COc1ccc(/C=N/NC(=O)CSCc2ccc(Cl)cc2)cc1	PLC-gamma1 inh 9.5 | PLCg1 ctr inactive | PLCbeta3 conf inactive
O=C(CCC(=O)OCC(=O)c1cccc([N+](=O)[O-])c1)Nc1cccc(Cl)c1Cl	none
CCOC(=O)[C@]12CCCCC/C=C\1N(Cc1ccc(OC)cc1)C(=O)[C@H]2CC(=O)NCc1ccccc1	none (no result: PfM18AAP inh, Rce1 inh)
Cc1ccc(C(OCC(O)CNCc2ccc(F)cc2)c2ccccc2)cc1 (stereo not drawn)	PLC-gamma1 inh 17.5 | PLCg1 ctr inactive | PLCbeta3 conf inactive
Cc1cc2ncn(S(=O)(=O)N3CCOCC3)c2cc1C	PLCb3 inh 14.2 | PLCg1 ctr inactive | PLCbeta3 conf inactive
CCCCc1n[nH]c2c1/C(=N/O)CC(C)(C)C2	none (no result: Rce1 inh)
Cc1nn(-c2ccccc2)c(C)c1/C=N\NC(=O)CSc1nc2ccccc2n1Cc1ccc(Cl)cc1	none (no result: PfM18AAP inh, Rce1 inh)
CN(CC(=O)Nc1cccc(F)c1)C(=O)CCCc1cccs1	PLC-gamma1 inh 13.0 | PLCg1 ctr inactive | PLCbeta3 conf inactive
COc1ccc(NS(=O)(=O)c2cn(C)nc2C)cc1	PLC-gamma1 inh 12 | PLCg1 ctr inactive | PLCbeta3 conf inactive
CCCNC(=O)c1cc2c(C(F)(F)F)nn(C)c2s1	PLC-gamma1 inh 13 | PLCg1 ctr inactive | PLCbeta3 conf inactive
C[C@H]1[C@H](NC(=O)c2ccc(C(F)(F)F)cc2)CC[C@@]23CCCN2C(=O)CCC[C@@H]13	none (no result: PfM18AAP inh, Rce1 inh)
COc1ccc(C(=O)OCC(=O)c2c(N)n(C)c(=O)n(C)c2=O)cc1OC	none
Cc1ccc(Cn2nnc3c2-c2cc(F)ccc2S(=O)(=O)N(C(C)(C)C)C3)cc1	none (no result: PfM18AAP inh, Rce1 inh)
COc1ccccc1-c1nc(C(=O)NCC2CCCO2)cc2c1[nH]c1ccccc12 (stereo not drawn)	none (no result: PLC-gamma1 inh, PLCb3 inh, NPR1 activator, GC-B act)
CN[C@H]1CCc2cc(OC)c(OC)c(OC)c2-c2ccc(N(C)CC(OC)OC)c(=O)cc21	none
CCCc1n[nH]c2c1C(=O)CC(C)(C)C2	PLC-gamma1 inh 11 | PLCg1 ctr inactive | PLCbeta3 conf inactive
O=C(c1cc(-c2ccccc2)nn1-c1ccccc1)N1CCN(S(=O)(=O)c2cccc(F)c2)CC1	PLC-gamma1 inh 9.9 (no result: PfM18AAP inh) | PLCg1 ctr inactive | PLCbeta3 conf inactive
Nc1nnc(COc2ccccc2)s1	PLC-gamma1 inh 10.9 | PLCg1 ctr inactive | PLCbeta3 conf inactive
Nc1ccc2c(c1)C(=O)C(=O)c1ccccc1-2	PLC-gamma1 inh 53 | PLCg1 ctr 51 | PLCbeta3 conf inactive
Cc1ccc(-n2c(SCc3c(Cl)cccc3Cl)nnc2-c2ccco2)cc1	none (no result: PfM18AAP inh, Rce1 inh)
COc1ccc(C2=NN(C(=O)CSC3=NN4CCCC(=O)N=C4S3)C(c3cccc(OC)c3OC)C2)cc1 (stereo not drawn)	PLC-gamma1 inh 9.7 | PLCg1 ctr inactive | PLCbeta3 conf inactive
COc1ccc(-n2cc(-c3ccc(Br)cc3)[nH]c2=S)cc1	none
COc1cc(/C=N/Nc2nc(Nc3ccccc3)nc(N3CCCCC3)n2)ccc1OCC(=O)O	PLC-gamma1 inh 12 | PLCg1 ctr inactive | PLCbeta3 conf inactive
Fc1cccc(F)c1/C=N/NC(=S)Nc1cccnc1	none (no result: Rce1 inh)
O=C(O)c1ccc(-c2nnn(Cc3ccccc3F)n2)cc1	PLC-gamma1 inh 10.9 | PLCg1 ctr inactive | PLCbeta3 conf inactive
COc1ccc(CNCC#Cc2ccc(C)cc2)c(OC)c1	none (no result: PfM18AAP inh, Rce1 inh)
O=C(N[C@H](C(=O)N1CCC[C@H]1C(=O)NCCc1ccccc1Cl)C1CCCCC1)c1cccs1	PLC-gamma1 inh 9.9 (no result: PfM18AAP inh, Rce1 inh) | PLCg1 ctr inactive | PLCbeta3 conf inactive
Cc1cccc(Oc2cc(NC(=O)Cn3cnc([N+](=O)[O-])n3)cc([N+](=O)[O-])c2)c1	PLC-gamma1 inh 10.8 (no result: Rce1 inh) | PLCg1 ctr inactive | PLCbeta3 conf inactive
c1csc(C(c2nnnn2C2CCCCC2)N2CCN(c3nc4ccccc4s3)CC2)c1 (stereo not drawn)	PLC-gamma1 inh 11 | PLCg1 ctr inactive | PLCbeta3 conf inactive
